Test results as given in the supplement of paper PMC10127200.
Values joined by “and” are separate entries in the source; they are usually repeats but may differ in a detail not shown here. Equal entries are not always repeated. Structures can show the parent of a compound that is named as a salt.

Each compound was assayed on 786-O (assay: Euclidean distance of Cell Painting phenotypic profile (signed KS, 77 features) to DMSO centroid (dimensionless distance); 5 or 10 uM (library dependent); higher = stronger phenotypic change vs DMSO (phenoactivity)). Conditions: 48 h.
Summary of the method: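 At 10 or 5 uM, as set by the library, and 0.1% DMSO final, compounds were applied for 48 h to five cancer lines and one healthy fibroblast line. Stained cells were imaged confocally at 20X in 9 fields per well, and Harmony extracted 77 features scored as signed Kolmogorov-Smirnov statistics against vehicle wells on the same plate. Profiles underwent plate-position correction, correlation weighting and replicate averaging at the top dose. Phenoactivity is the Euclidean distance from each such profile to the median vehicle profile.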
`OCC1OC(OC2OC(CO)C(O)C(O)C2O)C(O)C(O)C1O` [D-(+)-Trehalose Anhydrous] gave an Euclidean distance of 1.42. Compound `CONC(=O)Nc1ccc(-c2sc3c(c2CN(C)C)c(=O)n(-c2ccc(OC)nn2)c(=O)n3Cc2c(F)cccc2F)cc1` [Relugolix] has an Euclidean distance of 1.06. In the case of `CN1CCN(CCCN2c3ccccc3Sc3ccc(Cl)cc32)CC1` [Prochlorperazine dimaleate salt], the Euclidean distance is reported as 1.84. `C[C@@H]1CCN(C(=O)CC#N)C[C@@H]1N(C)c1ncnc2[nH]ccc12` was tested, and the Euclidean distance was 0.925 and 0.548. In the case of `C[C@H]1CN(C[C@H](Cc2ccccc2)C(=O)NCC(=O)O)CC[C@@]1(C)c1cccc(O)c1` [Alvimopan dihydrate], the Euclidean distance is reported as 0.875. `COc1ccccc1OCC(O)COC(N)=O` (centres undefined) [Methocarbamol] was tested, and the Euclidean distance was 1.4. With `NC1=N[C@@]2(c3cc(NC(=O)c4ccc(F)cn4)ccc3F)COC[C@H]2CS1` the Euclidean distance was 1.08. `O=c1c(O)c(-c2ccc(O)cc2)oc2cc(O)cc(O)c12` [Kaempferol] gave an Euclidean distance of 1.49. `COc1cc2c(cc1-c1c(C)noc1C)ncc1[nH]c(=O)n([C@H](C)c3ccccn3)c12` was tested, and the Euclidean distance was 2.62. Compound `O=c1[nH]c(=O)n([C@H]2C[C@H](O)[C@@H](CO)O2)cc1/C=C/Br` [Brivudine] has an Euclidean distance of 1.21. `C[C@]1(c2nc3c(C(N)=O)cccc3[nH]2)CCCN1` [Veliparib (ABT-888)] showed an Euclidean distance of 1.29. `COc1cc2nccc(Oc3ccc(NC(=O)C4(C(=O)Nc5ccc(F)cc5)CC4)cc3)c2cc1OC` gave an Euclidean distance of 2.21. `CN1CCN(C(=O)c2cc3cc(Cl)ccc3[nH]2)CC1` gave an Euclidean distance of 1.14. In the case of `CCCCC(CC)COC(=O)CC(C(=O)OCC(CC)CCCC)S(=O)(=O)O` (centres undefined) [Docusate Sodium], the Euclidean distance is reported as 0.771. Work on `O=C(O)Cc1ccccc1Nc1c(Cl)cccc1Cl` [Diclofenac acid] yielded an Euclidean distance of 0.971. Compound `COc1ccccc1N1CCN(CC(O)COc2cccc3ccccc23)CC1` (centres undefined) [Naftopidil] has an Euclidean distance of 1.4. Compound `CC(=O)OC1CC2CCC1(C)C2(C)C` (centres undefined) [Bornyl acetate] has an Euclidean distance of 1.09. With `CC(C)CCNc1ncccc1C(=O)N1CCN(Cc2ccccc2)CC1` the Euclidean distance was 0.757. `C=C1C(=O)O[C@H]2[C@H]1CC/C(C)=C/CC[C@@]1(C)O[C@@H]21` [(-)-Parthenolide] showed an Euclidean distance of 3.29. `COc1ccc(C(=O)c2ccccc2)c(O)c1` [Oxybenzone] gave an Euclidean distance of 1.07. With `N=C(NOCC(O)CN1CCCCC1)c1cccnc1` (centres undefined) the Euclidean distance was 1.13. In the case of `N[C@@H]1CCCC[C@H]1N.O=C([O-])C(=O)[O-].[Pt+2]` [Eloxatin], the Euclidean distance is reported as 3.84. `Cc1cc(C)c(/C=C2\C(=O)Nc3ccccc32)[nH]1` [Semaxanib (SU5416)] gave an Euclidean distance of 2.05. In the case of `CCCSc1ccc2[nH]c(NC(=O)OC)nc2c1` [Albendazole], the Euclidean distance is reported as 2.6. `N[C@H](CO)C(=O)O` [(R)-Serine] was tested, and the Euclidean distance was 1.31. `O=C(O)c1ccc(Nc2ncc3c(n2)-c2ccc(Cl)cc2C(c2c(F)cccc2F)=NC3)cc1` showed an Euclidean distance of 2.83. Compound `C/C=C\c1ccc(O)c(OC)c1` [Isoeugenol] has an Euclidean distance of 0.776. In the case of `C[C@H](NC(=O)[C@@H](O)c1cc(F)cc(F)c1)C(=O)N[C@@H]1C(=O)N(C)c2ccccc2-c2ccccc21`, the Euclidean distance is reported as 1.22. In the case of `CS(=O)(=O)c1ccc(C(=O)Nc2ccc(Cl)c(-c3ccccn3)c2)c(Cl)c1` [Vismodegib (GDC-0449)], the Euclidean distance is reported as 1.82. For `CCc1cc2c(cc1N1CCC(N3CCOCC3)CC1)C(C)(C)c1[nH]c3cc(C#N)ccc3c1C2=O`, the Euclidean distance was 1.54. Work on `CCC(C)(C)c1ccc(CC(C)CN2C[C@@H](C)O[C@@H](C)C2)cc1` (some centres undefined) [Amorolfine HCl] yielded an Euclidean distance of 0.719. Compound `COc1cc(Nc2ncc3c(n2)-c2ccc(Cl)cc2C(c2c(F)cccc2OC)=NC3)ccc1C(=O)O` [Alisertib (MLN8237)] has an Euclidean distance of 2.85. For `Cc1ccc(NC(=O)C2(c3ccc4c(c3)OC(F)(F)O4)CC2)nc1-c1cccc(C(=O)O)c1` [VX-809 (Lumacaftor)], the Euclidean distance was 1.11. `COc1c(-c2ccc3cc(NS(C)(=O)=O)ccc3c2)cc(-n2ccc(=O)[nH]c2=O)cc1C(C)(C)C` [Dasabuvir(ABT-333)] showed an Euclidean distance of 1.78. `CCCCOc1ccc(CC(=O)NO)cc1` [Bufexamac] gave an Euclidean distance of 1.36. Compound `CC(C)c1nc(CN(C)C(=O)N[C@@H](CCN2CCOCC2)C(=O)N[C@H](CC[C@H](Cc2ccccc2)NC(=O)OCc2cncs2)Cc2ccccc2)cs1` [Cobicistat (GS-9350)] has an Euclidean distance of 2.05. `CNS(=O)(=O)CCc1ccc2[nH]cc(C3CCN(C)CC3)c2c1` [Naratriptan] gave an Euclidean distance of 1.48. For `C=CC(=O)Nc1cccc(Nc2nc(Nc3ccc(OCCOC)cc3)ncc2F)c1` [Spebrutinib (CC-292. AVL-292)], the Euclidean distance was 2.73. With `C[C@@H](N)[C@H]1CC[C@H](C(=O)Nc2ccncc2)CC1` the Euclidean distance was 3.12.
